From PubChem BioAssay come the findings set out here.

Active and inactive are the calls of the source. Unless noted, the rule behind the calls is not given here.

Experiment [1] deals with Wnt5a (protein binding on small-molecule microarray). In words: Wnt5a binders on small-molecule microarray, primary screen, biophysical, 635/667 nm fluorescence (AID 1142).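 Note: fluorescence read at 667 nm with signal to noise per printed feature.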 The settings on record: 635 nm fluorescence, higher = more signal.
A short description of experiment [2]: cell viability in Huh7 cells, primary screen, cytotoxicity control for HCV replication inhibitor project, CellTiter-Glo luminescence, basal, 48 h (AID 1143).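 Note: Huh7 hepatoma cells carrying a hepatitis C replication reporter with no stimulus; test concentration not given here.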 The settings on record: Huh7 HCV replicon, higher = more signal, called active from +8 up or from −8 down. For orientation: Cellular ATP, detected with luciferase, serves as a proxy for viable cell number.

Experiment [3] in a line: P. aeruginosa biofilm formation inhibitors, primary screen, PAO1 strain, BacTiter-Glo luminescence, LB-PBS (AID 1144). The settings on record: 12 h, higher = more signal.
Experiment [4] in a line: CREB reporter modulators without forskolin, primary screen, cell-based, PC12, CRE-LacZ reporter, unstimulated (AID 1145). The settings on record: no forskolin, luminescence, 4.5 h, higher = more signal, called active from +8 up or from −8 down.
The nature of experiment [5]: CREB reporter modulators under forskolin, primary screen, cell-based, PC12, CRE-LacZ reporter, forskolin-stimulated (AID 1146).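 Note: PC12 cells with 6xCRE LacZ reporter stimulated by forskolin 10 µM; beta-galactosidase reporter signal reflecting CREB driven transcription.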 The settings on record: luminescence, 4.5 h, higher = more signal, called active from +8 up or from −8 down.
Experiment [6] concerns the target Streptavidin (Streptomyces avidinii) (UniProt P22629). In words: streptavidin binders on small-molecule microarray, primary screen, artefact control for SMM compound annotation, biophysical, 635/667 nm fluorescence (AID 1147).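 Note: signal reflects streptavidin binding to arrayed compounds as a control protein.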 The settings on record: streptavidin binding, higher = more signal.
Experiment [7] is described as follows: small-molecule binders of probe aInhba, primary screen, biochemical, small-molecule microarray, 635/667 nm fluorescence (AID 1148).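 Note: score merges 667nm spot fluorescence with signal-to-noise for antibody binding to printed compounds.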 The settings on record: higher = more signal.
Experiment [8] deals with Torsin-1A (Homo sapiens) (UniProt O14656). In words: torsin A binders from cell lysate, primary screen, small-molecule microarray, wild-type, 635/667 nm (AID 1149). The settings on record: COS7 hTOR1A-WT lysate, 635 nm fluorescence, higher = more signal.
Sequence of Torsin-1A (Homo sapiens) (O14656 whole entry, looked up): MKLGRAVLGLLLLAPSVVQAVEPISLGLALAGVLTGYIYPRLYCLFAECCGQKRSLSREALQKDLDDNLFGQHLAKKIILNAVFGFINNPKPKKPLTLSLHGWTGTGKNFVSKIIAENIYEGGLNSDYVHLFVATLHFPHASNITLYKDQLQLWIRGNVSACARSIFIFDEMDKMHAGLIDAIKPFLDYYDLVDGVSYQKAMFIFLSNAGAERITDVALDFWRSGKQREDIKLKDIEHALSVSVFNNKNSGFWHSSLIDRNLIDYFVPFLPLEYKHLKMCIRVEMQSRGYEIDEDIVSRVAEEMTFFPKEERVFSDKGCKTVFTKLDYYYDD
Experiment [9] shares this target. Description: small-molecule binders of mutant TOR1A in lysate, primary screen, cell lysate, small-molecule microarray, COS7 lysate, 635/667 nm fluorescence (AID 1150).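 Note: score pools 667 nm emission and signal to noise measuring lysate protein binding.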 The settings on record: COS7 hTOR1A mutant lysate, 635 nm fluorescence, higher = more signal.
The subject of experiment [10] is Sonic hedgehog protein (Shh). In words: small-molecule binders of Shh protein, primary screen, biochemical, small-molecule microarray, 635/667 nm fluorescence (AID 1151).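 Note: Shh protein binding to compounds spotted on small-molecule microarray slides; score combines spot fluorescence intensity with signal-to-noise across triplicate slides.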 The settings on record: small-molecule microarray binding, 635 nm fluorescence; higher = more signal.

Sequence of Streptavidin (Streptomyces avidinii) (P22629 whole entry, looked up): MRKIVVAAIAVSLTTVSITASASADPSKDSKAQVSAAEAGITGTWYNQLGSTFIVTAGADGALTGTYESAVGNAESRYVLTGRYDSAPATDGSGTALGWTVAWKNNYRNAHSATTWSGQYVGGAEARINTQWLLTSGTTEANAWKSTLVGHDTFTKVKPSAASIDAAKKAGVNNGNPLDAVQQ

Take `COc1ccc([Si](C)(C)[C@@H]2[C@@H](CCO)O[C@]3(C(=O)N(Cc4cccc(N5C(=O)COc6ccccc65)c4)c4ccccc43)[C@H]2C)cc1`: the composite z-score in experiment [1] was -0.0772; in experiment [6] it was 0.428; in [7], 0.0633; in the experiment with Torsin-1A (Homo sapiens) [8], -0.277; in the experiment with Torsin-1A (Homo sapiens) [9], -0.491; in experiment [10] it was 0.45. Also, the z-score was -7.12 (inactive) in experiment [2], -0.17 (inactive) in experiment [3], 6.98 (inactive) in experiment [4] and 0.586 (inactive) in experiment [5].
As to `COC(=O)[C@@]1(Cc2ccccc2)[C@H]2c3cc(C(=O)N4CCCC4)n(Cc4ccccc4)c3C[C@H]2CN1C(=O)c1ccccc1`, the composite z-score is 0.651 in experiment [1]; 0.589 in [6]; 0.53 in experiment [7]; -0.112 in the experiment with Torsin-1A (Homo sapiens) [8]; -0.0741 with Torsin-1A (Homo sapiens) [9]; -0.606 in experiment [10]. Besides, the z-score was -3.2 (inactive) in experiment [2], -0.402 (inactive) in [3], 1.74 (inactive) in [4] and -0.0064 (inactive) in experiment [5].
On to `O=C1NC(=O)C2C1C=CC(C(O)CCc1ccccc1)N2Nc1ccccn1` (stereo not given), for which the composite z-score in experiment [1] was 0.149; in [6] it was 0.179; in experiment [7], -0.0849; with Torsin-1A (Homo sapiens) [8], 0.0825; with Torsin-1A (Homo sapiens) [9], 0.486; in experiment [10], 0.0046. Also, the z-score was -0.466 (inactive) in [2], -0.922 (inactive) in experiment [3], 0.433 (inactive) in [4] and -0.382 (inactive) in experiment [5].
For `CC(C)CNC(=O)[C@@]1(C)c2ccccc2C(=O)N(Cc2ccccc2)[C@H]1c1ccc(CO)cc1`, the composite z-score was -0.368 in experiment [1]; -1.18 in experiment [6]; -0.331 in experiment [7]; -1.5 with Torsin-1A (Homo sapiens) [8]; -0.742 with Torsin-1A (Homo sapiens) [9]; -1.02 in experiment [10]. For the same compound, the z-score was 0.0572 (inactive) in [2], 0.789 (inactive) in experiment [3], 0.531 (inactive) in [4] and 0.172 (inactive) in [5].
For `COC(=O)[C@@]1(Cc2ccc(OC)cc2)[C@H]2c3cc(C(=O)N4CCCC4)n(CCF)c3C[C@H]2CN1C(=O)c1ccccc1`, the composite z-score in experiment [1] is 2.55; in [6] it was 1.5; in experiment [7], 2.05; in the experiment with Torsin-1A (Homo sapiens) [8], -0.0089; with Torsin-1A (Homo sapiens) [9], 0.619; in experiment [10] it was -0.801. The z-score in experiment [2] was -2.46 (inactive); in [3], -0.129 (inactive); in [4] it was 0.972 (inactive); in experiment [5], 0.325 (inactive).
As for `CC(C)(C)OC(=O)CC[C@@]1(C(=O)N2CCCCC2)N=C(c2ccc(OCCCO)cc2)O[C@@H]1c1ccccc1CN=[N+]=[N-]`, the composite z-score is 0.34 in experiment [1]; 1.07 in experiment [6]; 0.248 in experiment [7]; 1.1 in the experiment with Torsin-1A (Homo sapiens) [8]; 1.22 with Torsin-1A (Homo sapiens) [9]; -0.226 in [10]. The z-score in [2] is -1.95 (inactive); in experiment [3], 0.37 (inactive); in experiment [4] it was 0.414 (inactive); in experiment [5], -0.284 (inactive).
As for `CCCNC(=O)[C@@H]1c2ccccc2C(=O)N(CC23CC4CC(CC(C4)C2)C3)[C@H]1c1ccc(CO)cc1`, the composite z-score in experiment [1] is 0.435; in experiment [6] it was 0.673; in [7], -0.118; with Torsin-1A (Homo sapiens) [8], 0.92; with Torsin-1A (Homo sapiens) [9], -0.0207; in [10], 1.05. Also, the z-score in [2] was -4.68 (inactive); in experiment [3], -0.929 (inactive); in experiment [4], 0.764 (inactive); in [5], -0.517 (inactive).
Turning to `N#Cc1ccc(NN2C(C(O)c3ccco3)C=CC3C(=O)N(c4ccccc4)C(=O)C32)cc1` (stereo not given), the composite z-score in experiment [1] was 0.0896; in experiment [6], 0.252; in [7], 0.0183; with Torsin-1A (Homo sapiens) [8], 0.135; with Torsin-1A (Homo sapiens) [9], -0.236; in experiment [10], -0.0404. For the same compound, the z-score in experiment [2] was 1.34 (inactive); in experiment [3], -0.768 (inactive); in [4], -0.136 (inactive); in experiment [5], 0.2 (inactive).
As for `COC(=O)[C@]1(Cc2ccccc2CN=[N+]=[N-])N=C(c2ccc(OCCCO)cc2)O[C@@H]1c1ccccc1CN=[N+]=[N-]`, the composite z-score was 0.749 in experiment [1]; -0.908 in experiment [6]; -0.0471 in [7]; -0.355 with Torsin-1A (Homo sapiens) [8]; -0.27 in the experiment with Torsin-1A (Homo sapiens) [9]; 0.353 in experiment [10]. The z-score in experiment [2] is -4.12 (inactive); in experiment [3], -0.247 (inactive); in [4], 1.6 (inactive); in [5], -1.01 (inactive).
Regarding `COCCOC(=O)N1C(=O)[C@@]2(c3cc(C#CCC(C(=O)OC)C(=O)OC)ccc31)[C@H](C(=O)N1CCCCCCC1)[C@H]1C(=O)O[C@H](c3ccccc3)[C@H](c3ccccc3)N1[C@@H]2c1ccc(O)cc1`, the composite z-score worked out at 0.735 in [1]; 1.22 in experiment [6]; 1.22 in [7]; 1.41 with Torsin-1A (Homo sapiens) [8]; 1.41 with Torsin-1A (Homo sapiens) [9]; 1.62 in experiment [10]. Moreover, the z-score in [2] was -4.08 (inactive); in experiment [3], -0.754 (inactive); in experiment [4], -0.882 (inactive); in [5] it was -0.807 (inactive).
As for `COC(=O)[C@@]1(Cc2ccccc2N=[N+]=[N-])N=C(c2ccc(OCCCO)cc2)O[C@H]1c1ccccc1`, the composite z-score was 0.748 in experiment [1]; 0.248 in experiment [6]; -0.0403 in [7]; -0.89 in the experiment with Torsin-1A (Homo sapiens) [8]; 0.305 in the experiment with Torsin-1A (Homo sapiens) [9]; 0.175 in [10]. Also, the z-score in [2] is -5.42 (inactive); in [3], 0.313 (inactive); in experiment [4], 1.29 (inactive); in [5] it was -0.688 (inactive).
`[N-]=[N+]=NCc1ccccc1[C@H]1OC(c2ccc(OCCCO)cc2)=N[C@@]1(Cc1ccccc1N=[N+]=[N-])C(=O)NCCN1CCOCC1`: the composite z-score in experiment [1] was 0.853; in [6], 1.37; in [7], 0.0657; with Torsin-1A (Homo sapiens) [8], -0.161; with Torsin-1A (Homo sapiens) [9], 1.04; in experiment [10], 0.271. Also, the z-score was -2.28 (inactive) in [2], 0.28 (inactive) in experiment [3], 0.162 (inactive) in experiment [4] and -0.542 (inactive) in experiment [5].
Consider `COc1ccc([Si](C)(C)[C@H]2[C@H](CC(=O)N3CCC[C@H]3CO)O[C@@]3(C(=O)N(Cc4ccc(N5C(=O)c6cccc7cccc5c67)cc4)c4ccccc43)[C@@H]2C)cc1`, for which the composite z-score in experiment [1] is 0.213; in experiment [6], 0.197; in experiment [7], 0.134; in the experiment with Torsin-1A (Homo sapiens) [8], 0.81; with Torsin-1A (Homo sapiens) [9] it was 0.397; in experiment [10], 2.05. The z-score is -3.73 (inactive) in experiment [2], 0.0403 (inactive) in experiment [3], 0.543 (inactive) in experiment [4] and -0.594 (inactive) in experiment [5].
Turning to `CN(C)CCCNC(=O)[C@@]1(Cc2ccccc2I)c2ccccc2C(=O)N(Cc2ccccc2Cl)[C@H]1c1ccc(CO)cc1`, the composite z-score in experiment [1] was 0.228; in experiment [6], 0.592; in experiment [7], 0.397; with Torsin-1A (Homo sapiens) [8], -0.155; with Torsin-1A (Homo sapiens) [9] it was -0.609; in experiment [10] it was -0.0692. For the same compound, the z-score in [2] is -5.9 (inactive); in [3], 0.599 (inactive); in [4], 0.0548 (inactive); in experiment [5], 2.02 (inactive).
As to `O=C1OCC=C[C@H]2OC34C=CCN(CCN5CCOCC5)C(=O)[C@H]3N(CCCCCO)C(=O)[C@@H]4[C@@H]12` (stereo not given in full), the composite z-score was -0.304 in [1]; 0.257 in [6]; -0.128 in experiment [7]; -0.419 with Torsin-1A (Homo sapiens) [8]; 0.11 in the experiment with Torsin-1A (Homo sapiens) [9]; 0.175 in experiment [10]. Also, the z-score in [2] is 0.0976 (inactive); in [3], 0.0824 (inactive); in experiment [4], 2.22 (inactive); in experiment [5], -0.555 (inactive).
